Test results taken from PubChem BioAssay AID686971 (National Center for Advancing Translational Sciences (NCATS), 2013).
About 7,500 (2.1%) of roughly 360,000 compounds were called active. Entries that show only a call come without a potency. Inconclusive results (about 8%) are left out. Many of the other results were omitted from the sample, so actives are more common in it than they were. Where a structure was tested more than once in an assay, its records may differ in their call. Values without a mark were called inactive. The call rests on the fitted dose curve; in most records, active means well fitted cell-killing curve with a large enough effect; inconclusive means small, poorly fitted or top-dose-only effect, or effect the other way, or another doubt; inactive means no such curve, though single readings can be large or run the other way.

experiment: qHTS for induction of synthetic lethality in tumor cells producing 2HG: qHTS for the HT-1080-IDH1KD cell line; conditions: HT-1080 IDH1 knockdown viability, ATP luminescence, 48 h; series mostly up to 46.1 µM
Text: Unbiased genomic sequencing for 22 glioma genomes found recurrent mutation of IDH1 on chromosome 2q33, a gene encoding the cytosolic isoform of IIDH1 associated with the tri-carboxylic acid cycle (TCA) that catalyzes the oxidative decarboxylation of isocitrate, yielding alpha-ketoglutarate and CO2 via NADP+ to NADPH conversion. Subsequent studies confirmed the recurrent IDH mutations in up to 70% of secondary gliomas and in 10% of AML cases. In addition, the somatic mutation of cancer-associated IDH1 is a point mutation resulting in various amino-acid substituents at Arginine132 (IDH1 R132), a key residue found in the enzyme's active site that when mutated, results in the loss-of-function in metabolizing isocitrate but confers a gain-of-function to produce the oncometabolite 2-hydroxyglutarate (2HG). This in effect defines IDH1 as an oncogene and provides an extraordinary opportunity to discover chemical probes against mutant IDH1 that may translate into much needed new therapies for glioma and AML patients.
This assay aims to perform a synthetic-lethal screen for chemical probes specific for 2HG-producing tumor cells using matched paired cell lines (1) HT-1080-NT fibrosarcoma cell line that overproduces 2HG and (2) HT-1080-IDH1KD cell line which has IDH1 expression knocked-down. Desirable compounds are toxic to the NT fibrosarcoma cell line but not to the IDH1KD cell line. The data in this AID corresponds to the results of the qHTS against the HT-1080 IDH1KD cell line.
[1] Dang L, Jin S, Su SM. IDH mutations in glioma and acute myeloid leukemia. Trends of Mol Med. 2010; 16(9): 387-97.
[2] Dang L et al. Cancer-associated IDH1 mutations produce 2-hydroxyglutarate. Nature. 2010; 465(7300):966.
Molecular Libraries Probe Production Centers Network [MLPCN]
NIH Chemical Genomics Center [NCGC]
Assay Submitter (PI): Lenny Dang Ph.D., Agios Pharmaceuticals
Suspensions of trypsinized HT-1080-IDH1KD cells were dispensed into white, tissue culture-treated, solid 1536-well plates at 5uL/well (750 cells/well final concentration) in RPMI medium supplemented with 5% FBS. Plates were incubated at 37 degrees C for 2 hours, after which 23 nL of compounds or DMSO were delivered to each well using a pin tool. Plates were then incubated at 37 degrees C for an additional 48 hours. CellTiter-Glo viability reagent (Promega) was dispensed into wells (2.5uL/well) and incubated at room temperature for 10 minutes. The plates were measured on a PerkinElmer ViewLux plate reader for luminescent signal (clear filter, 1 sec exp.). DMSO-treated control wells and media-only (no cells) control wells were used to normalize %Activity of identified toxic compounds; DMSO-treated wells corresponded to 0%Activity (100% viability), while media-only controls were used to normalize 100%Activity (0% viability). To minimize variability between cell lines, both HT-1080-NT and HT-1080-IDH1KD lines were dispensed and treated with identical compound series in single batches.
Concentration-response curves were fitted to the signals arising from the resulting luminescence. The concentration-effect curves were then classified based on curve quality (r2), response magnitude and degree of measured activity, and compounds were subsequently categorized based on their curve class.
Potency means the concentration at half of the fitted maximal effect.

Question: For `CC(=O)OC1C2(CC3N4C(=O)C5(CO)SSC4(CC31O)C(=O)N5C)OC(C)C(C)(C)C2=O` (stereo not given), which Potency is on record?
Answer: 0.58 µM (active)

Question: With `CC1([N+](=O)[O-])COP(=O)(Nc2ccc(F)cc2)OC1` (stereo not given) as the compound, how does the Potency read?
Answer: inactive

Question: For `CN(C)CC1Oc2ccccc2OC1(O)c1ccccc1` (stereo not given), which Potency is on record?
Answer: 4.61 µM (active)

Question: Which Potency does the source give for `CCN1C(=O)C(=Cc2c(C)n(CC(=O)NCC3CCCO3)c3ccccc23)C(=O)N(CC)C1=S` (stereo not given) here?
Answer: inactive

Question: Which Potency does the source give for `CSc1nc2ccc(C)cc2c(=O)n1-c1cccnc1` here?
Answer: inactive

Question: With `COc1ccccc1C1=NCc2nnc(CSC)n2-c2ccc(Cl)cc21` as the compound, how does the Potency read?
Answer: inactive

Question: With `C[C@]12CCC3C(CC[C@H]4[C@H](O)[C@H](O)CC[C@]34C)C1CCC2=O` (stereo not given in full) as the compound, how does the Potency read?
Answer: inactive

Question: With `COC1C(O)C(C)OC(OC2CCC3(C=O)C(CCC4C3CCC3(C)C(C5=CC(=O)OC5)CCC43O)C2)C1O` (stereo not given) as the compound, how does the Potency read?
Answer: 0.0184 µM (active)

Question: With `C[C@]12CCCCC1=CC(=O)C1C2CC[C@@]2(C)C1C[C@@H](F)[C@@H]2O` (stereo not given in full) as the compound, how does the Potency read?
Answer: inactive

Question: For `CCC(C)(O)C(=O)OC1C(=O)OC2CC3C(C)=CC(=O)C(O)C3(C)C3C4(O)OCC23C1C(C)C4O` (stereo not given), which Potency is on record?
Answer: 0.0411 µM (active)

Question: Which Potency does the source give for `c1cc2c(c(NC3=NCCCS3)c1)CCCC2` here?
Answer: inactive

Question: Which Potency does the source give for `CCCOC(=O)C1C2c3ccccc3C(c3ccccc32)C1C(=O)O` (stereo not given) here?
Answer: inactive

Question: Which Potency does the source give for `COc1cc(Cn2c(N)c(C(=O)NCc3ccco3)c3nc4ccccc4nc32)cc(OC)c1OC` here?
Answer: 8.91 µM (active)

Question: Which activity, negative = toxicity does the source give for `CN1C2C=C(N(C(=O)c3ccc(Cl)cc3)c3ccccc3)CC1CC2` (stereo not given) here?
Answer: -4% [at 9.24 µM]

Question: For `CC12CCC3C(CCC4CC(=O)CCC43C)C1CC(=NO)C2=O` (stereo not given), which Potency is on record?
Answer: inactive

Question: With `COC(=O)C1=C(c2ccc(OCc3ccccc3)cc2)C[C@@H]2CC[C@H]1N2C(=O)NCc1cccc(F)c1` as the compound, how does the Potency read?
Answer: inactive

Question: Which Potency does the source give for `C[C@]12CCC3C(CC[C@H]4C[C@@H](O)CC[C@]34C)C1C[C@@H](O)[C@H]2O` (stereo not given in full) here?
Answer: inactive

Question: With `CCOC(=O)[C@]12Cc3cc(OC)ccc3[C@H]1N(C(C)C)C(=O)c1ccccc12` as the compound, how does the Potency read?
Answer: 16.4 µM (active)

Question: For `CSCCC(c1nnnn1C(C)(C)C)N1CCC(n2c(=O)[nH]c3ccccc32)CC1` (stereo not given), which Potency is on record?
Answer: inactive

Question: For `COC(=O)N1C(c2ccccc2)C1c1ccccc1` (stereo not given), which Potency is on record?
Answer: inactive

Question: For `CCC1(CC(C)c2ccccc2)C(=O)NC(=O)NC1=O` (stereo not given), which Potency is on record?
Answer: inactive

Question: Which Potency does the source give for `S=C(NCCc1ccccc1)N1Cc2cc(N3CCOCC3)ccc2-n2nncc2C1` here?
Answer: inactive

Question: Which Potency does the source give for `CCOC(=O)[C@]12Cc3ccccc3[C@H]1N(C1CCCCC1)C(=O)c1cc(OC)ccc12` here?
Answer: 3.26 µM (active)

Question: Which Potency does the source give for `c1cc2c(cc1CCNC1CCCCCC1)OCO2` here?
Answer: inactive

Question: Which Potency does the source give for `O=c1c2ccccc2nc(CBr)n1-c1ccc(Cl)cc1` here?
Answer: inactive

Question: For `Cc1cccc(NC(=O)OC2CN3CCC2CC3)c1` (stereo not given), which Potency is on record?
Answer: inactive

Question: Which Potency does the source give for `Cc1ccc(C2CN(C)CC2C(=O)c2ccc(F)cc2)cc1` (stereo not given) here?
Answer: inactive

Question: With `O=c1c2ccccc2[nH]c(=S)n1-c1cccc(Cl)c1` as the compound, how does the Potency read?
Answer: inactive

Question: For `COc1ccc(C2C=C(C)Oc3c2c(=O)oc2ccccc32)cc1OC` (stereo not given), which Potency is on record?
Answer: inactive

Question: With `C[C@H]1CN([C@@H](C)CO)C(=O)CCCn2nncc2CO[C@H]1CN(C)C(=O)Oc1ccccc1` as the compound, how does the Potency read?
Answer: inactive

Question: For `C[C@]12CCC3C(CC[C@H]4[C@H](O)[C@H](O)CC[C@]34C)C1CC[C@@H]2O` (stereo not given in full), which Potency is on record?
Answer: inactive

Question: For `CCCCCCCCCCCCn1ccc(=N)cc1`, which Potency is on record?
Answer: 1.84 µM (active)

Question: Which Potency does the source give for `COC(=O)C1=C(c2ccc(C(C)=O)cc2)C[C@@H]2CC[C@H]1N2C(=O)NCCNC(C)=O` here?
Answer: inactive

Question: Which Potency does the source give for `CCN1CC2C3CCC(C)(O3)C2C1` (stereo not given) here?
Answer: inactive

Question: Which Potency does the source give for `CC(C)CN1Cc2cc(N3CCCCC3)ccc2-n2nncc2C1` here?
Answer: inactive

Question: Which Potency does the source give for `CC1=CC(=Cc2sc3ccccc3[n+]2C)C=C(C)O1` here?
Answer: 10.3 µM (active)

Question: With `Cc1cc2ccccn2c1C(C[N+](=O)[O-])c1c(F)cccc1Cl` (stereo not given) as the compound, how does the Potency read?
Answer: 10.3 µM (active)

Question: Which Potency does the source give for `CCOc1ccc(-c2cc(C)[n+](CCN(CC)CC)c(-c3ccc(OCC)cc3)c2)cc1` here?
Answer: 5.17 µM (active)

Question: Which Potency does the source give for `Cc1ccc(-n2c(O)c(C=NCC3CCCO3)c(=O)[nH]c2=O)c(C)c1` (stereo not given) here?
Answer: inactive

Question: With `CNC(=O)O/N=C(\N)Cc1csc2ccccc12` as the compound, how does the Potency read?
Answer: inactive

Question: Which Potency does the source give for `CCOC(=O)c1cccc(C2=C(CNC(=O)c3ccncc3)[C@H]3CC[C@@H](C2)N3Cc2ccccc2)c1` here?
Answer: inactive

Question: Which Potency does the source give for `CCC(=O)OC(Cc1ccccc1)(c1ccccc1)C(C)CN(C)C` (stereo not given) here?
Answer: inactive

Question: With `O=P(OC1=CCCCC1)(c1ccccc1)c1ccccc1` as the compound, how does the Potency read?
Answer: inactive

Question: Which Potency does the source give for `CC=C(C)C(=O)OC1CCN2CC=C(COC(=O)C(O)(C(C)OC)C(C)(C)O)C12` (stereo not given) here?
Answer: inactive

Question: For `C[C@H]1CN([C@@H](C)CO)C(=O)CCCn2nncc2CO[C@H]1CN(C)C(=O)Oc1cccc2ccccc12`, which Potency is on record?
Answer: inactive

Question: For `COP(=O)(NS(=O)(=O)c1ccccc1)OC`, which Potency is on record?
Answer: inactive

Question: For `CN1CCc2cc3c(cc2[C@H]1[C@@H]1OC(=O)c2c1ccc1c2OCO1)OCO3`, which Potency is on record?
Answer: inactive

Question: With `CC(=O)NCC1=C(c2ccc3ccccc3c2)C[C@@H]2CC[C@H]1N2Cc1ccco1` as the compound, how does the Potency read?
Answer: inactive

Question: For `CNC(=O)Nc1ccc(C(O)(C(=O)OC)C(F)(F)F)cc1` (stereo not given), which Potency is on record?
Answer: inactive

Question: For `CC1CNCCN1c1ccc(Cl)cc1` (stereo not given), which Potency is on record?
Answer: inactive

Question: Which Potency does the source give for `CC(CC(C#N)(c1ccccc1)c1ccccc1)N1CCCCC1` (stereo not given) here?
Answer: inactive

Question: Which Potency does the source give for `Fc1ccc(N2CCN(Cc3ccc4c(c3)OCO4)CC2)cc1` here?
Answer: inactive

Question: For `c1ccc(N2Cc3ccccc3-n3nncc3C2)nc1`, which Potency is on record?
Answer: inactive

Question: For `CC1CCCN1CCC(C(N)=O)(c1ccccc1)c1ccccc1` (stereo not given), which Potency is on record?
Answer: inactive

Question: With `CN1CCN(Cc2ccc(OC(F)(F)F)cc2)CC1` as the compound, how does the Potency read?
Answer: inactive

Question: Which Potency does the source give for `C[C@]12CCC3C(CC[C@H]4C[C@@H](O)CC[C@]34C)C1CC[C@@H]2O` (stereo not given in full) here?
Answer: inactive

Question: Which Potency does the source give for `O=C1C2CCN(CC2)C1(CO)CO` here?
Answer: inactive

Question: Which Potency does the source give for `CCNS(=O)(=O)c1ccc(NC(=O)Nc2cccc(C(F)(F)F)c2)cc1` here?
Answer: 11.2 µM (active)

Question: With `C=C(C)C1(CCCC)C(=O)NC(=S)NC1=O` as the compound, how does the Potency read?
Answer: inactive

Question: With `CC(=O)Nc1ccccc1C(=O)OCC(=O)c1cccc2ccccc12` as the compound, how does the Potency read?
Answer: inactive

Question: Which Potency does the source give for `C[C@]12CC[C@H](O)C[C@H]1CC[C@@H]1C2CC[C@]2(C)[C@@H](C3=CC(=O)OC3)[C@@H](O)C[C@]12O` (stereo not given in full) here?
Answer: 3.66 µM (active)

Question: With `COC(=O)C1=C(c2ccccc2)C[C@@H]2CC[C@H]1N2C(=O)NCc1ccco1` as the compound, how does the Potency read?
Answer: inactive

Question: For `COc1ccc(NC(=O)N2Cc3ccccc3-n3nncc3C2)cc1`, which Potency is on record?
Answer: inactive

Question: Which Potency does the source give for `CC1C(=O)OC2CCN3CC=C(COC(=O)C(C)(O)C1(C)O)C23` (stereo not given) here?
Answer: inactive

Question: For `Cc1ncoc1C(=O)NCC1=C(c2cccc3ccccc23)C[C@@H]2CC[C@H]1N2Cc1ccco1`, which Potency is on record?
Answer: inactive
